Measured values as given in PubChem BioAssay AID1159580 (chemical genetic matrix, 2015).
The campaign covered roughly 5,500 compounds. About 2,000 (36%) were called active. Another 18% or so got no clear call; they are omitted. Rule as the data show it: active = normalized growth mostly below about 0.91 (no sharp cut-off); inconclusive = no clear call, values can overlap the other calls; inactive = mostly above about 0.92. Some of the results follow.

Assay: chemical genetic growth profiling, strain panel (AID 1159580);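 also: tested at 20 µM; growth read once vehicle control cultures reached saturation at 30 °C; 1 = growth at the plate median or of vehicle wells; lower values mean less growth of the strain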
Settings: growth OD

Measured: normalized growth

CCCCN(CC)c1c([N+](=O)[O-])cc(C(F)(F)F)cc1[N+](=O)[O-]
inactive: S. cerevisiae deletion strains, locus YJR075W, strain HOC1, stronger effect = lower value 1 | S. cerevisiae deletion strains, locus YKL009W, strain mrt4, stronger effect = lower value 1.04 | S. cerevisiae deletion strains, locus YKL068W, stronger effect = lower value 1.01 | S. cerevisiae deletion strains, locus YKL085W, strain MDH1 (second series), stronger effect = lower value 1.01 | S. cerevisiae deletion strains, locus YKL085W, strain MDH1, stronger effect = lower value 1.01 | S. cerevisiae deletion strains, locus YKL160W, strain elf1, stronger effect = lower value 1.02 | S. cerevisiae deletion strains, locus YKL190W, strain CNB1, stronger effect = lower value 1.02 | S. cerevisiae deletion strains, locus YKR001C, strain vps1, stronger effect = lower value 1.04 | S. cerevisiae deletion strains, locus YKR026C, strain gcn3, stronger effect = lower value 1.02 | S. cerevisiae deletion strains, locus YKR091W, strain srl3, stronger effect = lower value 1.01 | S. cerevisiae deletion strains, locus YLL001W, strain dnm1, stronger effect = lower value 1.01 | S. cerevisiae deletion strains, locus YLL026W, stronger effect = lower value 1 | S. cerevisiae deletion strains, locus YLL041C, strain sdh2, stronger effect = lower value 1.01 | S. cerevisiae deletion strains, locus YLR027C, strain aat2, stronger effect = lower value 0.996 | S. cerevisiae deletion strains, locus YLR039C, strain RIC1, stronger effect = lower value 1.02 | S. cerevisiae deletion strains, locus YLR058C, strain SHM2, stronger effect = lower value 1.01 | S. cerevisiae deletion strains, locus YLR102C, strain apc9, stronger effect = lower value 1.01 | S. cerevisiae deletion strains, locus YLR113W, strain HOG1, stronger effect = lower value 0.973 | S. cerevisiae deletion strains, locus YLR221C, strain rsa3, stronger effect = lower value 1 | S. cerevisiae deletion strains, locus YLR258W, strain gsy2, stronger effect = lower value 1.01 | S. cerevisiae deletion strains, locus YLR262C, strain YPT6 (second series), stronger effect = lower value 0.995 | S. cerevisiae deletion strains, locus YLR262C, strain YPT6, stronger effect = lower value 1.02 | S. cerevisiae deletion strains, locus YLR268W, strain sec22, stronger effect = lower value 1.02 | S. cerevisiae deletion strains, locus YLR320W, strain mms22, stronger effect = lower value 1.02 | S. cerevisiae deletion strains, locus YLR330W, strain CHS5, stronger effect = lower value 1.01 | S. cerevisiae deletion strains, locus YLR342W, strain FKS1 (second series), stronger effect = lower value 1.08 | S. cerevisiae deletion strains, locus YLR342W, strain FKS1, stronger effect = lower value 1 | S. cerevisiae deletion strains, locus YLR357W, strain rsc2, stronger effect = lower value 1.03 | S. cerevisiae deletion strains, locus YLR370C, strain arc18, stronger effect = lower value 1.01 | S. cerevisiae deletion strains, locus YLR371W, strain rom2, stronger effect = lower value 1.01 | S. cerevisiae deletion strains, locus YLR384C, strain iki3, stronger effect = lower value 1 | S. cerevisiae deletion strains, locus YLR418C, strain cdc73, stronger effect = lower value 1 | S. cerevisiae deletion strains, locus YML016C, strain PPZ1, stronger effect = lower value 1.01 | S. cerevisiae deletion strains, locus YML032C, strain rad52, stronger effect = lower value 1.02 | S. cerevisiae deletion strains, locus YML120C, strain ndi1, stronger effect = lower value 1.03 | S. cerevisiae deletion strains, locus YML124C, strain tub3, stronger effect = lower value 1.01 | S. cerevisiae deletion strains, locus YMR058W, strain fet3, stronger effect = lower value 1.02 | S. cerevisiae deletion strains, locus YMR078C, strain ctf18, stronger effect = lower value 1.01 | S. cerevisiae deletion strains, locus YMR125W, strain sto1, stronger effect = lower value 1.01 | S. cerevisiae deletion strains, locus YMR129W, stronger effect = lower value 1.02 | S. cerevisiae deletion strains, locus YMR205C, strain PFK2, stronger effect = lower value 1 | S. cerevisiae deletion strains, locus YMR223W, strain ubp8, stronger effect = lower value 1.02 | S. cerevisiae deletion strains, locus YMR231W, strain pep5, stronger effect = lower value 0.997 | S. cerevisiae deletion strains, locus YMR263W, strain SAP30, stronger effect = lower value 1.02 | S. cerevisiae deletion strains, locus YMR307W, strain GAS1, stronger effect = lower value 0.998 | S. cerevisiae deletion strains, locus YNL067W, strain RPL9B, stronger effect = lower value 1.01 | S. cerevisiae deletion strains, locus YNL071W, strain lat1, stronger effect = lower value 1.02 | S. cerevisiae deletion strains, locus YNL128W, strain TEP1, stronger effect = lower value 1.02 | S. cerevisiae deletion strains, locus YNL153C, strain GIM3, stronger effect = lower value 1.01 | S. cerevisiae deletion strains, locus YNL183C, strain NPR1, stronger effect = lower value 0.999 | S. cerevisiae deletion strains, locus YNL209W, strain ssb2, stronger effect = lower value 1.01 | S. cerevisiae deletion strains, locus YNL233W, strain BNI4, stronger effect = lower value 1.01 | S. cerevisiae deletion strains, locus YNL248C, strain rpa49, stronger effect = lower value 1.02 | S. cerevisiae deletion strains, locus YNL250W, strain rad50, stronger effect = lower value 1 | S. cerevisiae deletion strains, locus YNL271C, strain bni1, stronger effect = lower value 1.01 | S. cerevisiae deletion strains, locus YNL298W, strain CLA4, stronger effect = lower value 1.01 | S. cerevisiae deletion strains, locus YNL307C, strain MCK1, stronger effect = lower value 1.02 | S. cerevisiae deletion strains, locus YNL322C, strain KRE1 (second series), stronger effect = lower value 1.01 | S. cerevisiae deletion strains, locus YNL322C, strain KRE1, stronger effect = lower value 1.01 | S. cerevisiae deletion strains, locus YNR049C, strain mso1, stronger effect = lower value 1.01 | S. cerevisiae deletion strains, locus YNR052C, strain pop2, stronger effect = lower value 1.02 | S. cerevisiae deletion strains, locus YOL006C, strain TOP1, stronger effect = lower value 1.01 | S. cerevisiae deletion strains, locus YOL012C, strain htz1 0.93 | S. cerevisiae deletion strains, locus YOL147C, strain pex11, stronger effect = lower value 1.01 | S. cerevisiae deletion strains, locus YOR001W, strain rrp6, stronger effect = lower value 1.03 | S. cerevisiae deletion strains, locus YOR061W, strain CKA2, stronger effect = lower value 1.01 | S. cerevisiae deletion strains, locus YOR069W, strain VPS5, stronger effect = lower value 1.01 | S. cerevisiae deletion strains, locus YOR070C, strain gyp1, stronger effect = lower value 1.02 | S. cerevisiae deletion strains, locus YOR080W, strain dia2, stronger effect = lower value 1 | S. cerevisiae deletion strains, locus YOR083W, strain WHI5, stronger effect = lower value 1.02 | S. cerevisiae deletion strains, locus YOR106W, strain vam3, stronger effect = lower value 0.994 | S. cerevisiae deletion strains, locus YOR136W, strain idh2, stronger effect = lower value 1.01 | S. cerevisiae deletion strains, locus YOR144C, strain elg1, stronger effect = lower value 1.01 | S. cerevisiae deletion strains, locus YOR184W, strain ser1, stronger effect = lower value 1.03 | S. cerevisiae deletion strains, locus YOR231W, strain MKK1, stronger effect = lower value 1.06 | S. cerevisiae deletion strains, locus YOR265W, strain rbl2, stronger effect = lower value 1.03 | S. cerevisiae deletion strains, locus YOR270C, strain vph1, stronger effect = lower value 1.06 | S. cerevisiae deletion strains, locus YOR290C, strain snf2, stronger effect = lower value 1.04 | S. cerevisiae deletion strains, locus YOR316C, strain cot1, stronger effect = lower value 1.01 | S. cerevisiae deletion strains, locus YPL051W, strain arl3, stronger effect = lower value 1 | S. cerevisiae deletion strains, locus YPL055C, strain LGE1, stronger effect = lower value 1.01 | S. cerevisiae deletion strains, locus YPL078C, strain atp4, stronger effect = lower value 1.02 | S. cerevisiae deletion strains, locus YPL106C, strain sse1, stronger effect = lower value 1.03 | S. cerevisiae deletion strains, locus YPL240C, strain hsp82, stronger effect = lower value 1.01 | S. cerevisiae deletion strains, locus YPL241C, strain CIN2, stronger effect = lower value 1.01 | S. cerevisiae deletion strains, locus YPL256C, strain CLN2, stronger effect = lower value 1.05 | S. cerevisiae deletion strains, locus YPR119W, strain clb2, stronger effect = lower value 1.01 | S. cerevisiae deletion strains, locus YPR141C, strain kar3, stronger effect = lower value 1.01 | S. cerevisiae deletion strains, locus YPR163C, strain tif3, stronger effect = lower value 1.01 | S. cerevisiae deletion strains, locus YPR167C, strain met16, stronger effect = lower value 1.02 | S. cerevisiae deletion strains, strain wtn01, stronger effect = lower value 1.01 | S. cerevisiae strains, strain wild type, stronger effect = lower value 1.01
